# An excerpt weighted towards active compounds, which were near 4.7% of everything screened.
# D1 ag: Allosteric Agonists of the Human D1 Dopamine Receptor: qHTS. 1% of 360,000 active. AID 504660, 2011. activation, % at 2 µM. HEK293 T-REx D1 cells, calcium flux, agonist mode; note: 0% is about no effect
# Target sequence (P21728 whole entry, looked up): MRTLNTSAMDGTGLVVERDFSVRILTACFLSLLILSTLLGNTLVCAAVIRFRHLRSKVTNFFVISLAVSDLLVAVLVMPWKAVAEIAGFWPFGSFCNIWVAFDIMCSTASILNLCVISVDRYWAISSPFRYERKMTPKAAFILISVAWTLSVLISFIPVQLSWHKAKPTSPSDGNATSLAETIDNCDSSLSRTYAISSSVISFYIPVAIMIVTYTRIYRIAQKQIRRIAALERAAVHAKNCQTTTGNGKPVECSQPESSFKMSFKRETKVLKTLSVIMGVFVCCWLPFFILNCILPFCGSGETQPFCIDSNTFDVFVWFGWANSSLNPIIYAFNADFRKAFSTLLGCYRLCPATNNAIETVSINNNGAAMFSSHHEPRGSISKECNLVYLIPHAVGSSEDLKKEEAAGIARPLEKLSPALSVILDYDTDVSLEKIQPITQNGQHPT
#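 Tetracycline-induced HEK293 TREx D1 cells, force-coupled to calcium signalling, were dye-loaded with a no-wash calcium kit. Compound was pin-added after a 10 s baseline. Fluorescence was read kinetically at 1 cycle/s for 180 s, with calcium rises flagged as agonism.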
# D1 antag: Antagonist of Human D 1 Dopamine Receptor: qHTS. D(1A) dopamine receptor (Homo sapiens), P21728. activity change, negative = inhibition, % at 10 µM. 3.2% of 360,000 active. HEK293 TREx D1 cells, calcium flux, dopamine EC80; active compounds read low. AID 504652, 2011; in the data active = activity change below about -30%; note: % is set by controls: 0 for no effect and ±100 for the full control effect
#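 Antagonism measured as reduced calcium response to an EC80 dopamine addition following 180 s compound pre-read; cells were inducible HEK293 Trex D1 plated overnight at 30 C, read kinetically at 1 cycle/sec.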
# D1 potentiator: Potentiators of Human D1 Dopamine Receptor: qHTS. 0.036% of 360,000 active. HEK293 TREx D1 cells, calcium flux, dopamine EC20 potentiation. AID 504651, 2011. D(1A) dopamine receptor (Homo sapiens), P21728. potentiation, % at 10 µM; in the data active = potentiation above about 30%; note: 0% is about no effect
# TRHR PAM: qHTS for Small Molecule Agonists and Allosteric Enhancers of Human TRH Receptor: Primary Screen for Enhancers. Thyrotropin-releasing hormone receptor (Homo sapiens), P34981. 0.66% of 360,000 active. enhancement, % at 2 µM. TRHR cells, fluo-8 calcium fluorescence, EC20 TRH enhancement; in the data active = enhancement above about 30%; note: 0% is about no effect
#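 Enhancer read-out: after compound pinning and an initial kinetic agonist-mode read, an EC20 of TRH (10 nM final) was injected and fluo-8 calcium signal (Ex 480/Em 530) followed at 1 s/cycle for 100 cycles in TRHR-expressing cells.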
# TRHR agonist: qHTS for Small Molecule Agonists and Allosteric Enhancers of Human TRH Receptor: Primary Screen for Agonists | activation, % at 2 µM | 0.18% of 360,000 active | TRHR cells, calcium flux fluo-8, FDSS agonist mode | AID 493084, 2011; note: 0% is about no effect
#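 In this calcium-flux screen, cells bearing human TRHR are dye-loaded with fluo-8, baselined for 10 cycles, then exposed to library compounds; positive kinetic calcium responses during the agonist phase mark hits, with TRH as control.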
# Active calls of the source: *; . = no result given; ! = a repeat was not active. Cut-off read from the data, not from the text of the source, unless noted: active = activation above about 30%; inactive = the rest.
SMILES,D1 ag,D1 antag,D1 potentiator,TRHR PAM,TRHR agonist
CC(=O)Nc1cc(C(=O)N2CCC3(CC2)OCCO3)ccc1S(=O)(=O)c1ccc(Cl)cc1,2,-87*,-3,5,0
Nc1c(C(=O)Nc2ccc(F)c(Cl)c2)sc2nc3c(cc12)N1CCC3CC1,3,0,-4,-4,1
COc1ccccc1-n1c(/C=C/c2ccccc2)nc2ccccc2c1=O,-1,14,3,5,1
Cc1ccc(-c2nn3c(=O)cc(CN4CCN(C(=O)COc5ccc(C)c(C)c5)CC4)nc3s2)cc1,-2,6,-1,2,0
CC(C)[C@H]1C(=O)N2CCC[C@H]2[C@]2(O)O[C@](NC(=O)[C@@H]3C=C4c5cccc6[nH]cc(c56)C[C@H]4N(C)C3)(C(C)C)C(=O)N12,4,-34*,-5,2,6
CN(C)C1(CNC(=O)Nc2ccc(Cl)c(Cl)c2)CCCCC1,32*,-7,-9,16,4
CCc1ccc(OCC(=O)N2CCN(CCc3ccncc3)CC2)cc1,10,-9,0,4,-2
CC(C)(C)c1ccc(OCC(=O)Nc2ccc(Cl)cc2C(=O)c2ccccc2)cc1,0,8,0,-1,0
Cc1ccc(C(C)C)c(OCC(=O)N2CCN(CCc3ccncc3)CC2)c1,-2,-13,-1,0,0
Cc1cc(OC(=O)N(C)C)nc2c1c(C)nn2C,3,-10,-1,40*,0
Cc1ccc(CN2C3CCCC2CC(NC(=S)NCc2ccccc2)C3)cc1 (configuration not stated),34*,-75*,2,-6,8
O=C(COc1ccccc1F)N1CCN(Cc2cc(=O)n3nc(-c4ccccc4Cl)sc3n2)CC1,-2,10,0,-5,0
Cc1cc2c(C(C)C)c(O)c(O)c(C=O)c2c(O)c1-c1c(C)cc2c(C(C)C)c(O)c(O)c(C=O)c2c1O,34*!,3,-5,-2,0
CN1/C(=C\C=C2C(=O)NC(=O)NC2=O)C(C)(C)c2ccccc21,107*,1,-1,0,101*
Cc1cccc(CN2C(=O)CN=C(c3ccccc3Cl)c3cc(Cl)ccc32)c1,1,0,-4,0,0
CCc1ccc(OCC(=O)N2CCN(CCc3ccccn3)CC2)cc1,-1,4,1,-2,0
CN1CCN(Cc2ccccc2Sc2ccccc2)CC1,53*,2,-6,10,-1
O=C(Nc1cccc(C(F)(F)F)c1)OC1CN2CCC1CC2 (configuration not stated),17,6,-4,10,3
Fc1ccccc1N1CCN(Cc2c(F)cccc2F)CC1,0,2,-1,37*,-1
Cc1ccc(S(=O)(=O)NCC2CCC(C(=O)N3CCC4(CC3)OCCO4)CC2)cc1 (configuration not stated),4,-55*,-13,2,1
COc1ccc(CN2CCN(C(=O)COc3ccccc3)CC2)c(OC)c1,9,-8,-3,-3,-2
CC1=NN(c2ccccc2)C(=O)C1/C=C1/C(=O)NC(=O)N(c2cc(C)cc(C)c2)C1=O (configuration not stated),5,-37*,-1,-1,0
NCCc1c[nH]c2ccc(F)cc12,1,-30*,-3,-2,0
CC(=O)Nc1ccccc1C(=O)OCC(=O)c1ccc2ccccc2c1,23,6,-8,-3,-1

# Screening data as filed in PubChem.
